Experimental data taken from PubChem BioAssay (NCATS).
Several values for one entry are separate records, joined by “and”; a condition that tells them apart may be missing. Equal values may be shown once. Records with an inconclusive call do not appear. Activity calls are given as the source filed them. Unless noted, the call rests on the fitted dose curve; in most records, active means well fitted curve in the direction sought with a large enough effect; inconclusive means small, poorly fitted or top-dose-only effect, or another doubt; inactive means no such curve, though single readings can be large; an effect the other way counts as inactive or inconclusive.

Assays:
[1] = test system: WaGa; test: qHTS assay to identify novel small-molecules to repurpose for Merkel cell carcinoma treatment (AID 1296009); conditions: MCC and control cell lines, CellTiter-Glo viability, 72 h; series mostly up to 46 µM; further: on the % scale 0 is the no-effect control and ±100 the full control effect; nearly all actives have a fitted effect of over 60% in size
Summary of the method: (§1)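 Cells were treated for 72 hr at 37 degree celsius with compounds in 8- or 11-point dose response. Viability was read by CellTiter-Glo luminescence, normalized to no-cell (cytotoxicity) and DMSO controls.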

[2] = test system: C33A; test: Primary qHTS to identify gynecologic anti-cancer compounds using libraries of approved drugs and bioactive compounds (AID 1345084); conditions: Gynecologic cancer cell panel viability, ATPlite luminescence, 48 h; series mostly up to 57.5 µM; further: on the % scale 0 is the no-effect control and ±100 the full control effect; nearly all actives have a fitted effect of over 55% in size
Summary of the method: (§2)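 ATP-based viability (ATPlite), 1,000 cells/well, 16 h pre-incubation, 48 h compound at 37 C, 5% CO2, 15 min RT before read.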

[3] = test system: CAOV3; test: as above; conditions: Gynecologic cancer cell panel viability, ATPlite luminescence, 48 h; series mostly up to 57.5 µM
Summary of the method: as §2

[4] = test system: CASKI; test: as above; conditions: Gynecologic cancer cell panel viability, ATPlite luminescence, 48 h; series mostly up to 57.5 µM
Summary of the method: as §2

[5] = test system: Es-2; test: as above; conditions: Gynecologic cancer cell panel viability, ATPlite luminescence, 48 h; series mostly up to 57.5 µM
Summary of the method: as §2

[6] = test system: HeLa; test: as above; conditions: Gynecologic cancer cell panel viability, ATPlite luminescence, 48 h; series mostly up to 57.5 µM
Summary of the method: as §2

[7] = test system: Hek293T; test: as above; conditions: Gynecologic cancer cell panel viability, ATPlite luminescence, 48 h, control line for the selectivity index; series mostly up to 57.5 µM
Summary of the method: as §2

[8] = test system: JEG-3; test: as above; conditions: Gynecologic cancer cell panel viability, ATPlite luminescence, 48 h; series mostly up to 57.5 µM
Summary of the method: as §2

[9] = test system: OV90; test: as above; conditions: Gynecologic cancer cell panel viability, ATPlite luminescence, 48 h; series mostly up to 57.5 µM
Summary of the method: as §2

[10] = test system: PA-1; test: as above; conditions: Gynecologic cancer cell panel viability, ATPlite luminescence, 48 h; series mostly up to 57.5 µM
Summary of the method: as §2

[11] = test system: SKOV3; test: as above; conditions: Gynecologic cancer cell panel viability, ATPlite luminescence, 48 h; series mostly up to 57.5 µM
Summary of the method: as §2

[12] = test system: Tov-21-G; test: as above; conditions: Gynecologic cancer cell panel viability, ATPlite luminescence, 48 h; series mostly up to 57.5 µM
Summary of the method: as §2

[13] = test system: Tov112D; test: as above; conditions: Gynecologic cancer cell panel viability, ATPlite luminescence, 48 h; series mostly up to 57.5 µM
Summary of the method: as §2

[14] = Drug repurposing screens with cells derived from glioblastoma tumor samples (AID 1345199); conditions: GBM patient neurospheres viability, ATP luminescence, 48 h; further: on the % scale 0 is the no-effect control and ±100 the full control effect; nearly all actives have a fitted effect of over 40% in size
Summary of the method: (§3)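 Four patient lines of CD133+ GBM neurospheres were screened at several concentrations; hits were retested in those lines plus three slower-growing GBM lines, using 48-hour treatment and ATP-based viability.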

[15] = test system: astro; test: as above; conditions: viability, ATP luminescence, 48 h; series mostly up to 45.9 µM
Summary of the method: as §3

[16] = test system: UISO; test: qHTS assay to identify novel small-molecules to repurpose for Merkel cell carcinoma treatment (AID 1296009); conditions: MCC and control cell lines, CellTiter-Glo viability, 72 h; series mostly up to 46 µM; further: on the % scale 0 is the no-effect control and ±100 the full control effect; nearly all actives have a fitted effect of over 60% in size
Summary of the method: as §1

[17] = target: Nuclear receptor subfamily 1 group I member 2 (Rattus norvegicus) (UniProt Q9R1A7); test: qHTS assay for small molecule activators of the rat pregnane X receptor (rPXR) signaling pathway (AID 651751; call rule not given here; further: 0% is about no effect); conditions: rPXR reporter cells, luciferase (One-Glo), 24 h
[18] = qHTS assay for small molecule activators of the human pregnane X receptor (PXR) signaling pathway (AID 720659; call rule not given here; further: 0% is about no effect)
[19] = at 45.9 µM (top of the series), tumour line B
[20] = at 45.9 µM (top of the series), tumour line D
[21] = at 46.1 µM (top of the series), tumour line C
[22] = at 21.2 µM (top of the series), tumour line B
[23] = at 46 µM (top of the series), tumour line A
[24] = at 20 µM (top of the series), tumour line C
[25] = at 21.2 µM (top of the series), tumour line D

Chain of Nuclear receptor subfamily 1 group I member 2 (Rattus norvegicus) (Q9R1A7 whole entry, looked up): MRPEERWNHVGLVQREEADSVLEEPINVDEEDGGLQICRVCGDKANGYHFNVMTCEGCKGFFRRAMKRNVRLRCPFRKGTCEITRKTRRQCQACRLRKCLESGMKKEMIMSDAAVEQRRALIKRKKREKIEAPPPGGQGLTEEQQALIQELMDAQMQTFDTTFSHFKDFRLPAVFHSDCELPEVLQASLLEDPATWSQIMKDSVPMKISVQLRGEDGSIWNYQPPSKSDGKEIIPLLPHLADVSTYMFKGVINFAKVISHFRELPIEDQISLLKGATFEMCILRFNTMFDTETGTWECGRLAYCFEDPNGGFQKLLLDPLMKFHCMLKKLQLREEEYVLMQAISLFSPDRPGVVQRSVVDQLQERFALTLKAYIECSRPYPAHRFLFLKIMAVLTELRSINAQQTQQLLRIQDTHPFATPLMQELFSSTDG

Cc1ccccc1N=Nc1ccc(N=Nc2c(O)ccc3ccccc23)c(C)c1
inactive: outcome [1] | outcome [2] | outcome [3] | outcome [4] | outcome [5] | outcome [6] | outcome [7] | outcome [8] | Potency [9] | outcome [10] | outcome [11] | outcome [12] | outcome [13] | activity, negative = cell killing [14, 19] -15.7% | activity, negative = cell killing [14, 20] -2.5% | activity, negative = cell killing [14, 21] -1.06% | outcome [15]

COc1ccc2cc(CCC(C)=O)ccc2c1
inactive: outcome [16] | outcome [1] | outcome [2] | outcome [4] | outcome [5] | outcome [6] | outcome [10] | outcome [12] | outcome [13] | activity, negative = cell killing [14, 22] -27.9%

Cn1c([N+](=O)[O-])cnc1COC(N)=O
inactive: outcome [16] | outcome [1] | outcome [2] | outcome [4] | outcome [5] | outcome [6] | outcome [7] | outcome [8] | Potency [9] | outcome [10] | outcome [11] | outcome [12] | outcome [13] | activity, negative = cell killing [14, 19] -9.55% | activity, negative = cell killing [14, 20] -8.48% | activity, negative = cell killing [14, 23] -18.6% | activity, negative = cell killing [14, 21] -20.8% | outcome [15]

Cc1cccc(C)c1NC(=O)CC12CCCN1CCC2
inactive: outcome [16] | outcome [1] | outcome [2] | outcome [4] | outcome [5] | outcome [6] | outcome [7] | outcome [8] | Potency [9] | outcome [10] | outcome [11] | outcome [12] | outcome [13] | activity, negative = cell killing [14, 19] -10.6% | activity, negative = cell killing [14, 20] -15.8% | outcome [15]

CC(C)CCOC(=O)c1ccc(N(C)C)cc1
inactive: outcome [16] | outcome [1] | outcome [2] | outcome [4] | outcome [5] | outcome [6] | outcome [7] | outcome [8] | Potency [9] | outcome [10] | outcome [11] | outcome [12] | outcome [13] | activity, negative = cell killing [14, 19] -5.37% | activity, negative = cell killing [14, 20] -2.75% | activity, negative = cell killing [14, 23] -50% | activity, negative = cell killing [14, 21] -13.2% | outcome [15]

COc1ccc(O)cc1
inactive: outcome [16] | outcome [1] | outcome [2] | outcome [4] | outcome [5] | outcome [6] | outcome [7] | outcome [8] | Potency [9] | outcome [10] | outcome [11] | outcome [12] | outcome [13] | activity, negative = cell killing [14, 19] -15% | activity, negative = cell killing [14, 20] -17.8% | activity, negative = cell killing [14, 21] -24.9% | outcome [15] | max response [17] -3% | outcome [18]

CCC(C)(CN(C)C)OC(=O)c1ccccc1 (stereo not given)
inactive: outcome [16] | outcome [1] | outcome [2] | outcome [4] | outcome [5] | outcome [6] | outcome [7] | outcome [8] | Potency [9] | outcome [10] | outcome [11] | outcome [12] | outcome [13] | activity, negative = cell killing [14, 24] -12.8% | activity, negative = cell killing [14, 22] -2.39% | activity, negative = cell killing [14, 25] -5.13% | outcome [15]

NS(=O)(=O)c1ccc(C(=O)O)cc1
inactive: outcome [16] | outcome [1] | outcome [2] | outcome [4] | outcome [5] | outcome [6] | outcome [7] | outcome [8] | Potency [9] | outcome [10] | outcome [11] | outcome [12] | outcome [13] | activity, negative = cell killing [14, 19] -5.24% | activity, negative = cell killing [14, 20] 4.61% | activity, negative = cell killing [14, 23] -19% | activity, negative = cell killing [14, 21] -15.2% | outcome [15]

Nc1c2c(nc3c1CCC3)CCCC2
inactive: outcome [16] | outcome [1] | outcome [2] | outcome [4] | outcome [5] | outcome [6] | outcome [7] | outcome [8] | Potency [9] | outcome [10] | outcome [11] | outcome [12] | outcome [13] | activity, negative = cell killing [14, 19] -2.28% | activity, negative = cell killing [14, 20] -13.4% | activity, negative = cell killing [14, 21] -27.2% | outcome [15]

CC(=O)SC[C@@H](Cc1ccccc1)C(=O)NCC(=O)OCc1ccccc1
inactive: outcome [16] | outcome [1] | outcome [2] | outcome [4] | outcome [5] | outcome [6] | outcome [7] | outcome [8] | Potency [9] | outcome [10] | outcome [11] | outcome [12] | outcome [13] | activity, negative = cell killing [14, 24] 2.42% | activity, negative = cell killing [14, 22] -12.3% | activity, negative = cell killing [14, 25] -8.77%

O=C1c2ccccc2C(=O)C1c1ccc(Br)cc1
inactive: outcome [16] | outcome [1] | outcome [2] | outcome [4] | outcome [5] | outcome [6] | outcome [7] | outcome [8] | Potency [9] | outcome [10] | outcome [11] | outcome [12] | outcome [13] | activity, negative = cell killing [14, 19] -20.2% | activity, negative = cell killing [14, 20] -25.8% | activity, negative = cell killing [14, 21] -18.3%

Cc1c(Cn2ccnc2)c2ccccc2n1CCC(=O)O
inactive: outcome [16] | outcome [1] | outcome [2] | outcome [4] | outcome [5] | outcome [6] | outcome [7] | outcome [8] | Potency [9] | outcome [10] | outcome [12] | outcome [13] | activity, negative = cell killing [14, 19] 1.3% | activity, negative = cell killing [14, 20] -4.06% | activity, negative = cell killing [14, 23] -28% | activity, negative = cell killing [14, 21] -6.27%

Cc1c(N(C)C)c(=O)n(-c2ccccc2)n1C
inactive: outcome [16] | outcome [1] | outcome [2] | outcome [4] | outcome [5] | outcome [6] | outcome [7] | outcome [8] | Potency [9] | outcome [10] | outcome [11] | outcome [12] | outcome [13] | activity, negative = cell killing [14, 19] -5.14% | activity, negative = cell killing [14, 20] -8.5% | activity, negative = cell killing [14, 23] -17.7% | activity, negative = cell killing [14, 21] -17.7% | outcome [15] | max response [17] -0.504% and 0.241% | outcome [18]

CC1CCc2cc(F)cc3c(=O)c(C(=O)O)cn1c23 (stereo not given)
inactive: outcome [16] | outcome [1] | outcome [2] | outcome [4] | outcome [5] | outcome [6] | outcome [7] | outcome [8] | Potency [9] | outcome [10] | outcome [12] | outcome [13] | activity, negative = cell killing [14, 19] -0.458% | activity, negative = cell killing [14, 20] -19% | activity, negative = cell killing [14, 23] -20.5% | activity, negative = cell killing [14, 21] -25.6% | outcome [15]
